In PubChem BioAssay (NCATS):
Records with an inconclusive call do not appear. A number with no mark means an inactive call. The source made the active and inactive calls. Calls follow the shape of the dose curve; as a rule, active = well fitted cell-killing curve with a large enough effect; inconclusive = small, poorly fitted or top-dose-only effect; inactive = flat fitted curve, though single readings scatter. Peptide text beside a SMILES is read from it. * marks the point of attachment. Cbz = O=C(OCc1ccccc1)*

assay: Cellular viability qHTS for adrenocortical cancer (ACC) cell line NCI-H295R (AID 1963990); conditions: CellTiter-Glo ATP luminescence, 48 h; series mostly up to 46.1 µM; activity change, negative = viability loss: at the top concentration; also: nearly all actives have a fitted effect of over 60% in size
Description: PI: Naris Nilubol, MD Surgical Oncology Program, National Cancer Institute (NCI) National Institute of Health (NIH), Bethesda, Maryland Adrenocortical cancer (ACC) is a rare malignancy with poor survival outcomes and few treatment options. Currently, mitotane is the only FDA-approved therapy for ACC. Although adjuvant radiation therapy is rarely utilized, it has the potential to improve survival in select cases. Through a quantitative high-throughput drug screen (qHTS), we identified auranofin (AF), a thioredoxin reductase (TXNRD) inhibitor, as a promising candidate drug. This study aims to evaluate whether AF can enhance the efficacy of radiation therapy in the treatment of ACC. Two human ACC cell lines, SW-13 and NCI-H295R, were screened using the National Center for Advancing Translational Sciences (NCATS) Pharmaceutical Collection (NPC) and the Mechanism Interrogation PlatE (MIPE) library (~4,991 compounds). CellTiter-Glo (Cat # G7570, Promega, Madison, WI) was utilized to measure cell viability. Described herein are the results of the corresponding viability assay.
PROTOCOL TABLE (as described by Inglese J, Shamu CE and Guy RK. 2007) SEQUENCE No. (e.g., 1, 2, 3, etc.); […] (e.g., Cells, Incubation, Reagent, etc.); VALUE; DESCRIPTION. 1; Cells; 5 uL; white, solid-bottom, 1536-well tissue-culture treated plates. 2; Time; overnight culture at 37C with 5% CO2. 3; Compounds and control; 23 nL; Kalypsis pin tool (Wako USA) equipped with a 1536-well pin head to transfer to the assay plates. 4; Time; 48 hours; 37C with 5% CO2. 5; Reagent; 4 uL; CellTiter-Glo luminescent substrate mix. 6; Time; 20 min at room temperature. 7; Detection; Luminescence; ViewLux plate reader NOTES (numbers refer to Sequence numbers above) 1. NCI-H295R cells were harvested from a T175 flask and resuspended in ITS-supplemented DMEM serum-free medium at a concentration of 300 000 cells/mL. Then 5 uL of resuspended cells were dispensed into each well of white, solid-bottom, 1536-well tissue-culture-treated plates using a multidrop combi dispenser. The plates were covered with stainless steel gasket lids. 2-3. The plates were cultured overnight at 37C with 5% CO2. Twenty-three nL of compounds (eight selected concentrations from the NPC / MIPE) or positive control (10 mM stock of bortezomib) in DMSO was transferred to each well of the assay plate using a pin tool (Kalypsys, San Diego, CA, USA). The final concentration of the compounds in the 5 uL assay volume ranged from 0.5 nM to 46 uM. 4-6. After 48 hours of incubation at 37C and 5% CO2, 4 uL of CellTilter-Glo luminescent substrate mix (Promega, Madison, WI, USA) was added to each well. Then the plates were incubated for 20 minutes at room temperature. 7. After incubation, luminescence was measured using a ViewLux plate reader (PerkinElmer, Waltham, MA, USA) with a clear filter was used to measure the number of metabolically competent cells. To determine compound activity in the qHTS assay, the titration-response data for each sample was plotted and modeled by a four-parameter logistic fit yielding IC50 and efficacy (maximal response) values. Raw plate reads for each titration point were normalized relative to positive control ([…], 100% inhibition) and DMSO-only wells (basal, 0%). REFERENCES: Inglese J, Shamu CE and Guy RK, Reporting data from high throughput screening of small molecule libraries, Nature Chemical Biology, 2007, 3(8): 438-441. doi.org/10.1038/nchembio0807-438.

Compound	Potency	activity change, negative = viability loss
CN(C)CCN(C)C(=O)c1ccc(NC(=O)Nc2ccc(-c3nc(N4CCOCC4)c4ccn(CC(F)(F)F)c4n3)cc2)cc1	3.16 µM (active)	–
COc1ccc(-n2c(C)c([N+](=O)[O-])c3ccc(O)cc32)cc1	–	-17%
O=C(/C=C/c1ccc(Cl)cc1)N1CCC2(CC1)CN(Cc1ccc(Cl)c(Cl)c1)C(=O)O2	–	-18.7%
O=C(c1ccc(C(=O)N2CCC(N3CCCC3)CC2)c(Nc2ccccc2)c1)N1CCC(N2CCCC2)CC1	–	0.862%
O=C1C(O)=C(O)C(=O)C(O)=C1O	–	0.984%
CN1CCC(c2c(O)cc(O)c3c(=O)cc(-c4ccccc4Cl)oc23)C1CO (stereo not given)	3.16 µM (active)	–
CC(NN)c1ccccc1 (stereo not given)	–	-14.6% [at 20 µM]
COc1cc(N2CCN(C(C)=O)CC2)ccc1Nc1ncc(Cl)c(Nc2ccc(N3CCN(C(C)=O)CC3)cc2OC)n1	12.6 µM (active)	–
O=c1[nH]cc(F)c(=O)[nH]1	–	-25.5%
O=C1c2ccccc2CCc2ccccc21	–	-5.97%
Nc1ncn([C@H]2C[C@H](O)[C@@H](CO)O2)c(=O)n1	inactive	–
Cn1c(=O)c2c(ncn2CC(=O)O)n(C)c1=O	–	2.09%
COc1cc(NC(C)CCCN)c2ncccc2c1 (stereo not given)	8.2 µM (active)	–
CCCCCC[C@@H](CCC)C(=O)O	–	-0.815%
CC(C)C[C@@H](C=O)NC(=O)[C@H](CC(C)C)NC(=O)[C@H](CC(C)C)NC(=O)OCc1ccccc1 (Cbz-Leu-Leu-Leu-aldehyde)	1.26 µM (active)	–
CC(C)C(=O)Nc1ncc(-c2cc(C(F)F)nn2-c2c(Cl)cccc2Cl)s1	22.4 µM (active)	–
CC(=O)OCC[N+](C)(C)C	–	2.19%
CC[C@H](C=C[C@@H](C)[C@H]1CC[C@H]2[C@@H]3CC=C4C[C@@H](O)CC[C@]4(C)[C@@H]3CC[C@]12C)C(C)C	–	1.9% [at 20 µM]
C#Cc1cccc(Nc2ncnc3cc(OCCOC)c(OCCOC)cc23)c1	6.51 µM (active)	–
CCCc1ccc(OCC(=O)N2CCN(C(=O)COc3ccc(CCC)cc3OC)CC2)c(OC)c1	–	-17.2%

Compound	Potency	activity change, negative = viability loss
O=C(O)c1cc(=O)[nH]c(=O)[nH]1	inactive	–
C=CC(=O)Nc1ccc2ncnc(Nc3ccc(OCc4cccc(F)c4)c(Cl)c3)c2c1	6.31 µM (active)	–
COc1cc(OC)c(C(=O)CCCN2CCCC2)c(OC)c1	inactive	–
O=C(CN1CCN(Cc2ccc3c(c2)OCO3)CC1)N1c2ccccc2Sc2ccccc21	–	7.58%
COc1cc(C=O)ccc1O	–	-0.238%
C[C@@H]1CN(Cc2ccc(F)cc2)[C@@H](C)CN1C(=O)c1cc2c(C(=O)C(=O)N(C)C)cn(C)c2cc1Cl	–	-13.7%
Cc1sccc1Br	–	-11.2%
O=C(c1ccc(F)cc1)N1CCC[C@H](c2nc(-c3ccc(F)cc3)no2)C1	–	-2.57%
CCN(CC)C(=O)c1cccc(C)c1	–	-22.2%
CCO/C([O-])=N/c1c[n+](N2CCOCC2)no1	–	-6.52%
O=C(CCCCCCC(=O)Nc1cccnc1)NO	4.47 µM (active)	–
CC(C)=CCNc1ncnc2c1ncn2[C@@H]1O[C@H](CO)[C@@H](O)[C@H]1O	7.31 µM (active)	–
O=C1CCC(N2C(=O)c3ccccc3C2=O)C(=O)N1 (stereo not given)	inactive	–
CCOc1cc(C(C)(C)C)ccc1C1=N[C@@](C)(c2ccc(Cl)cc2)[C@@](C)(c2ccc(Cl)cc2)N1C(=O)N1CCN(CC(=O)N2CCOCC2)CC1	14.1 µM (active)	–
CCOC(=O)N1c2ccc(C(F)(F)F)cc2[C@@H](N(Cc2cc(C(F)(F)F)cc(C(F)(F)F)c2)C(=O)OC)C[C@H]1CC	–	3.95%
CCCC(=O)O[C@]1(C(=O)CO)CC[C@H]2[C@@H]3CCC4=CC(=O)CC[C@]4(C)[C@H]3[C@@H](O)C[C@@]21C	–	-29.9%
C[C@]12CC[C@@H]3c4ccc(O)cc4C[C@@H](CCCCCCCCCS(=O)CCCC(F)(F)C(F)(F)F)[C@H]3[C@@H]1CC[C@@H]2O (stereo not given in full)	–	-19.2%
C=CC(=O)Nc1cccc(Oc2nc(Nc3ccc(N4CCN(C)CC4)c(F)c3)nc3[nH]ccc23)c1	8.91 µM (active)	–
Cc1nc2n(c(=O)c1CCN1CCC(c3noc4cc(F)ccc34)CC1)CCC[C@H]2O	–	-26.3% [at 20 µM]
CN[C@@H]1C[C@H]2O[C@@](C)([C@@H]1OC)n1c3ccccc3c3c4c(c5c6ccccc6n2c5c31)C(=O)N[C@H]4O	0.15 µM (active)	–
